# Results reported in PubChem BioAssay (NCI).
# This is part of a sample that, as a whole, favours compounds with a hit. Of some 79,000 tested, about 15% had one in any assay. Unmarked numbers belong to inactive results. Activity calls are given as the source filed them. Cut-off read from the data, not from the text of the source: active = growth inhibition above about 70%; inactive = the rest.
# Experiments:
# [1] = NCI Yeast Anticancer Drug Screen. Data for the rad52 strain (AID 147);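 note: 0% = growth of vehicle-treated control cultures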; settings: S. cerevisiae rad52 mutant growth inhibition, stronger effect = higher value
# Summary of the method: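 Read-out: growth inhibition versus vehicle-treated controls. Cells were a DNA repair-deficient yeast strain treated with compounds.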
# [2] = NCI Yeast Anticancer Drug Screen. Data for the wt1 strain (AID 149);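 note: 0% = growth of vehicle-treated wt1 cultures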; settings: S. cerevisiae wt1 strain (SPY 50644) growth inhibition, stronger effect = higher value
# Summary of the method: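 Readout: yeast growth inhibition, normalised to vehicle controls, in the wt1 strain exposed to test compounds.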
# [3] = NCI Yeast Anticancer Drug Screen. Data for the rad50EPP+ strain (AID 151);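 note: 0% = growth of vehicle-treated control cultures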; settings: S. cerevisiae rad50 mutant strain, stronger effect = higher value
# Summary of the method: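 Growth inhibition read against vehicle controls in rad50EPP+ yeast, a strain altered in DNA damage repair, after compound exposure.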
# [4] = NCI Yeast Anticancer Drug Screen. Data for the mgt1 strain (AID 153); settings: S. cerevisiae mgt1 mutant growth inhibition, stronger effect = higher value
# Summary of the method: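 mgt1 yeast grown with test compound; read-out is growth inhibition versus vehicle-treated cultures.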
# [5] = NCI Yeast Anticancer Drug Screen. Data for the rad50 strain (AID 155);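 note: 0% = growth of vehicle-only cultures of the same strain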; settings: S. cerevisiae rad50 strain growth inhibition, stronger effect = higher value
# Summary of the method: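 Compounds were tested on a yeast strain with an engineered DNA damage repair alteration; the reported value is growth inhibition normalised to vehicle treatment.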
# [6] = NCI Yeast Anticancer Drug Screen. Data for the mec2-1 strain (AID 157); settings: S. cerevisiae mec2-1 strain, stronger effect = higher value
# Summary of the method: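 Yeast mec2-1 mutant treated with compound. Readout: growth inhibition vs vehicle controls.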
# [7] = NCI Yeast Anticancer Drug Screen. Data for the rad14 strain (AID 159);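 note: 0% = growth of vehicle-treated control cultures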; settings: S. cerevisiae rad14 strain growth inhibition, stronger effect = higher value
# Summary of the method: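 Compound-treated yeast with a defined DNA-repair lesion; growth inhibition normalised to vehicle-treated cultures.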
# [8] = NCI Yeast Anticancer Drug Screen. Data for the sgs1 mgt1 strain (AID 161);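 note: 0% = growth of cultures given vehicle only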; settings: S. cerevisiae sgs1 mgt1 strain, stronger effect = higher value
# Summary of the method: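 Mutant yeast exposed to compound; growth scored against vehicle-only wells.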
# [9] = NCI Yeast Anticancer Drug Screen. Data for the CLN2oe strain (AID 163);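 note: 0% = growth of vehicle-only control cultures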; settings: S. cerevisiae CLN2oe strain, stronger effect = higher value
# Summary of the method: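 Read-out: yeast growth inhibition, expressed relative to vehicle-only controls. The strain bears an engineered cell-cycle alteration.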
# [10] = NCI Yeast Anticancer Drug Screen. Data for the cln2 rad14 strain (AID 165);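 note: 0% = growth equal to vehicle treated cultures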; settings: S. cerevisiae cln2 rad14 strain, stronger effect = higher value
# Summary of the method: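 cln2 rad14 yeast strain; compound exposure; growth inhibition read vs vehicle controls.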
# [11] = NCI Yeast Anticancer Drug Screen. Data for the bub3 strain (AID 167); settings: S. cerevisiae bub3 mutant strain, stronger effect = higher value
# Summary of the method: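 Growth of a checkpoint-deficient yeast mutant is measured after compound exposure. Values represent inhibition relative to vehicle.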
# [12] = NCI Yeast Anticancer Drug Screen. Data for the wt2 strain (AID 169);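 note: 0% = growth of vehicle-treated yeast cultures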; settings: S. cerevisiae wt2 strain growth inhibition, stronger effect = higher value
# Summary of the method: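 Read-out: growth inhibition versus vehicle-treated control cultures after compound exposure of the yeast strain.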
# [13] = NCI Yeast Anticancer Drug Screen. Data for the mlh1 strain (AID 171);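 note: 0% = growth of vehicle-treated control cultures of the same strain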; settings: S. cerevisiae mlh1 strain growth inhibition, stronger effect = higher value
# Summary of the method: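 Read-out: growth inhibition versus vehicle controls. Strain: engineered yeast with a defined DNA repair or cell cycle defect, compound-treated.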
# [14] = NCI Yeast Anticancer Drug Screen. Data for the sgs1 strain (AID 173);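 note: 0% = growth of vehicle-only control cultures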; settings: S. cerevisiae sgs1 mutant, stronger effect = higher value
# Summary of the method: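 Read-out: yeast growth inhibition relative to vehicle controls, following compound exposure of a strain with a defined DNA repair/cell cycle alteration.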
# [15] = NCI Yeast Anticancer Drug Screen. Data for the mlh1 rad18 strain (AID 175); settings: S. cerevisiae mlh1 rad18 strain growth inhibition, stronger effect = higher value
# Summary of the method: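 Yeast w/ defined DNA-repair lesions; compound exposure; growth vs vehicle controls → % inhibition.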
# [16] = NCI Yeast Anticancer Drug Screen. Data for the rad18 strain (AID 177); settings: S. cerevisiae rad18 mutant growth inhibition, stronger effect = higher value
# Summary of the method: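 Readout: growth inhibition vs vehicle controls. Cells: genetically altered yeast strain, DNA repair defect.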
# [17] = at 5.0 µM (retest, dose inferred, filed as 0.5)
# [18] = at 50.0 µM (retest, dose inferred, filed as 5.0)
smiles,measurement,setting,value
CCCCCCN(CCCCCC)CC(O)c1ccnc2ccc(OC)cc12 (stereo not drawn),growth inhibition,[1]; at 1.2 µM,0%
same,growth inhibition,[1]; at 3.7 µM,-2%
same,growth inhibition,[1]; at 11.0 µM,-5%
same,growth inhibition,[1]; at 33.0 µM,-7%
same,growth inhibition,[1]; at 100.0 µM,66%
same,growth inhibition,[2]; at 1.2 µM,-1%
same,growth inhibition,[2]; at 3.7 µM,-3%
same,growth inhibition,[2]; at 11.0 µM,-5%
same,growth inhibition,[2]; at 33.0 µM,-7%
same,growth inhibition,[2]; at 100.0 µM,15%
same,growth inhibition,[3]; at 1.2 µM,-4%
same,growth inhibition,[3]; at 3.7 µM,-2%
same,growth inhibition,[3]; at 11.0 µM,-2%
same,growth inhibition,[3]; at 33.0 µM,-5%
same,growth inhibition,[3]; at 100.0 µM,-8%
same,growth inhibition,[4]; at 1.2 µM,1%
same,growth inhibition,[4]; at 3.7 µM,2%
same,growth inhibition,[4]; at 11.0 µM,0%
same,growth inhibition,[4]; at 33.0 µM,-3%
same,growth inhibition,[4]; at 100.0 µM,74% (active)
same,growth inhibition,[5]; at 1.2 µM,1%
same,growth inhibition,[5]; at 3.7 µM,1%
same,growth inhibition,[5]; [17],-9%
same,growth inhibition,[5]; at 11.0 µM,-1%
same,growth inhibition,[5]; at 33.0 µM,-3%
same,growth inhibition,[5]; [18],27%
same,growth inhibition,[5]; at 50.0 µM,-10.1%
same,growth inhibition,[5]; at 100.0 µM,69%
same,growth inhibition,[6]; at 1.2 µM,2%
same,growth inhibition,[6]; at 3.7 µM,-1%
same,growth inhibition,[6]; [17],-5%
same,growth inhibition,[6]; at 11.0 µM,1%
same,growth inhibition,[6]; at 33.0 µM,2%
same,growth inhibition,[6]; [18],18%
same,growth inhibition,[6]; at 50.0 µM,1.15%
same,growth inhibition,[6]; at 100.0 µM,67%
same,growth inhibition,[7]; at 1.2 µM,-2%
same,growth inhibition,[7]; at 3.7 µM,-3%
same,growth inhibition,[7]; at 11.0 µM,-4%
same,growth inhibition,[7]; at 33.0 µM,-5%
same,growth inhibition,[7]; at 100.0 µM,63%
same,growth inhibition,[8]; [17],-9%
same,growth inhibition,[8]; [18],49%
same,growth inhibition,[8]; at 50.0 µM,74.5% (active)
same,growth inhibition,[9]; at 1.2 µM,6%
same,growth inhibition,[9]; at 3.7 µM,1%
same,growth inhibition,[9]; at 11.0 µM,-1%
same,growth inhibition,[9]; at 33.0 µM,1%
same,growth inhibition,[9]; at 100.0 µM,36%
same,growth inhibition,[10]; [17],-12%
same,growth inhibition,[10]; [18],26%
same,growth inhibition,[10]; at 50.0 µM,-8.6%
same,growth inhibition,[11]; at 1.2 µM,5%
same,growth inhibition,[11]; at 3.7 µM,5%
same,growth inhibition,[11]; [17],-1%
same,growth inhibition,[11]; at 11.0 µM,6%
same,growth inhibition,[11]; at 33.0 µM,4%
same,growth inhibition,[11]; [18],40%
same,growth inhibition,[11]; at 50.0 µM,26.6%
same,growth inhibition,[11]; at 100.0 µM,61%
same,growth inhibition,[12]; at 1.2 µM,-1%
same,growth inhibition,[12]; at 3.7 µM,-4%
same,growth inhibition,[12]; at 11.0 µM,-5%
same,growth inhibition,[12]; at 33.0 µM,-5%
same,growth inhibition,[12]; at 100.0 µM,68%
same,growth inhibition,[13]; at 1.2 µM,-1%
same,growth inhibition,[13]; at 3.7 µM,-3%
same,growth inhibition,[13]; at 11.0 µM,-3%
same,growth inhibition,[13]; at 33.0 µM,-4%
same,growth inhibition,[13]; at 100.0 µM,74% (active)
same,growth inhibition,[14]; at 1.2 µM,-3%
same,growth inhibition,[14]; at 3.7 µM,-2%
same,growth inhibition,[14]; at 11.0 µM,-3%
same,growth inhibition,[14]; at 33.0 µM,-3%
same,growth inhibition,[14]; at 100.0 µM,79% (active)
same,growth inhibition,[15]; [17],-3%
same,growth inhibition,[15]; [18],14%
same,growth inhibition,[15]; at 50.0 µM,38.1%
same,growth inhibition,[16]; at 1.2 µM,-5%
same,growth inhibition,[16]; at 3.7 µM,-7%
same,growth inhibition,[16]; at 11.0 µM,-7%
same,growth inhibition,[16]; at 33.0 µM,-13%
same,growth inhibition,[16]; at 100.0 µM,35%
